Our source for the z-score values is PubChem BioAssay.

Activity calls are given as the source filed them.

A short description of experiment [1]: A549 cell viability effects, profiling panel, calcein-AM fluorescence, 48 h, basal (AID 1162). Conditions: higher = more signal.
The nature of experiment [2]: adipocyte viability effects, profiling panel, cell-based, 3T3-L1 adipocytes, calcein-AM fluorescence, 48 h, basal (AID 1163). The conditions noted are these: 3T3-L1 adipocytes viability, higher = more signal.
The nature of experiment [3]: HepG2 cell viability effects, profiling panel, calcein-AM fluorescence, 48 h, basal (AID 1164). The conditions noted are these: higher = more signal.
The nature of experiment [4]: MM1S cell viability effects, profiling panel, calcein-AM fluorescence, 48 h, basal (AID 1165).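 Further: viability of MM1S multiple myeloma cells under basal unstimulated conditions.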 Conditions: higher = more signal.
Experiment [5] can be described thus: basal RPMI8226 viability, no added stimulus, profiling panel, cell-based, calcein-AM fluorescence, 48 h, PK04 Diversity Set (AID 1166).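 Further: cells grown under basal conditions without added stimulus.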 The conditions noted are these: RPMI8226 myeloma viability, higher = more signal.
Experiment [6] in a line: basal HepG2 mitochondrial membrane potential changes, profiling panel, cell-based, JC-1 fluorescence, 24 h, 100 nL compound (AID 1167). Conditions: higher = more signal.
Experiment [7] in a line: basal 3T3-L1 adipocyte mitochondrial potential changes, profiling panel, cell-based, JC-1 fluorescence, 3T3-L1 adipocytes, 24 h, 100 nL compound (AID 1168). The conditions noted are these: JC-1 mitochondrial fluorescence, higher = more signal, called active from +8 up or from −8 down.
Experiment [8] is described as follows: basal RPMI8226 mitochondrial membrane potential changes, profiling panel, cell-based, JC-1 fluorescence, 24 h, 100 nL compound (AID 1169). The conditions noted are these: RPMI8226 myeloma, JC-1 mitochondrial potential fluorescence, higher = more signal.
The nature of experiment [9]: basal MM1S mitochondrial membrane potential changes, profiling panel, cell-based, JC-1 fluorescence, 24 h, 100 nL compound (AID 1170). The conditions noted are these: higher = more signal.
The nature of experiment [10]: A549 lung cancer cell viability effects, profiling panel, resazurin fluorescence, 24 h, PK04 Diversity Set (AID 1171). Conditions: higher = more signal, called active from +8 up or from −8 down. For orientation: Resazurin is reduced to fluorescent resorufin, in cell work by metabolically active cells.
Further: test concentration not given here.

As for `C=CCC(OC(C)=O)[C@@H]1[C@@H](N(Cc2cccc3ccccc23)C(=O)Cc2ccc(OC)cc2)c2cc(OCCCO)ccc2N1C(=O)c1ccc2ccccc2n1` (stereo not given in full), the z-score in [1] is -0.639; in [2], 1.69; in experiment [3], 0.493; in experiment [4], -1.27; in experiment [5], -0.192; in experiment [6] it was 1.64. Besides, the z-score was -0.0994 (inactive) in [7], 0.106 in [8], 0.306 in experiment [9] and 0.679 (inactive) in experiment [10].

Regarding `N#Cc1ccc(NN2C(C(O)c3ccc(F)cc3)C=CC3C(=O)N(c4ccccc4)C(=O)C32)cc1` (stereo not given), the z-score was -0.518 in [1]; -0.877 in experiment [2]; 0.211 in experiment [3]; -0.453 in experiment [4]; -1.33 in experiment [5]; -1.58 in experiment [6]. Further, the z-score was -0.311 (inactive) in experiment [7], 0.321 in [8], 0.153 in [9] and 0.133 (inactive) in experiment [10].

For the molecule `COC(=O)[C@@]1(Cc2ccc(OC)cc2)[C@H]2c3cc(C(=O)N(C)C)n(Cc4ccc(Cl)c(C(F)(F)F)c4)c3C[C@H]2CN1C(=O)c1ccccc1`, the z-score in experiment [1] is -0.585; in experiment [2], -0.88; in [3], -0.585; in [4] it was -1.93; in [5], -2.39; in experiment [6], 0.765. Further, the z-score in experiment [7] is -0.938 (inactive); in experiment [8], -0.652; in experiment [9], -1.69; in experiment [10], -1.83 (inactive).

Regarding `COC(=O)[C@@]1(Cc2ccc(F)cc2)[C@H]2c3cc(C(=O)N4CCCC4)n(CCN4CNCC4=O)c3C[C@H]2CN1C(=O)c1ccccc1`, the z-score is -0.0823 in [1]; 1.32 in [2]; -0.403 in experiment [3]; -0.0244 in experiment [4]; -1.67 in experiment [5]; 2.44 in experiment [6]. For the same molecule, the z-score in [7] was -0.933 (inactive); in experiment [8] it was -0.452; in experiment [9], -1.23; in [10] it was 0.415 (inactive).

Regarding `CCCCCCCCCCC(O)C1C=CC2C(=O)N(C)C(=O)C2N1NC(=O)OC(C)(C)C` (stereo not given), the z-score in experiment [1] was -3.85; in [2], 0.0766; in experiment [3], -5.09; in [4] it was -3.91; in experiment [5], -4.14; in experiment [6], -3.31. Besides, the z-score in [7] is -0.464 (inactive); in experiment [8] it was -0.946; in experiment [9] it was -2.37; in [10] it was -3.67 (inactive).

Turning to `O=C1OCCC=C[C@H]2OC34C=CCN(Cn5nnc6ccccc65)C(=O)[C@H]3N(CCCCCCO)C(=O)[C@@H]4C12` (stereo not given in full), the z-score was 0.16 in experiment [1]; -0.808 in [2]; -0.381 in [3]; 1.78 in experiment [4]; -0.264 in experiment [5]; 0.515 in experiment [6]. Also, the z-score was 0.256 (inactive) in experiment [7], -0.137 in [8], -0.5 in [9] and -0.356 (inactive) in experiment [10].

Consider `NCCCCCCNC(=O)[C@@H]1C[C@@H]2C(=O)N[C@@H](CCCCN)C(=O)N2[C@@H]1c1cccc(OCCO)c1`, for which the z-score in experiment [1] is 0.892; in experiment [2], -0.452; in experiment [3], 0.514; in experiment [4], 0.835; in experiment [5], 0.986; in experiment [6], 0.0199. For the same molecule, the z-score in [7] is 0.759 (inactive); in [8], -0.639; in experiment [9], -0.451; in experiment [10], 0.551 (inactive).

As for `CCOC(=O)C1=CC[C@@H](c2ccc(OCc3ccccc3)c(OC)c2)N(S(=O)(=O)c2ccc(C)cc2)[C@H]1c1ccc(SC)cc1`, the z-score in experiment [1] is -0.568; in [2], 0.211; in [3], 0.355; in experiment [4], -0.821; in [5], -0.906; in experiment [6], 1.37. Besides, the z-score in experiment [7] is -1.14 (inactive); in [8] it was 0.419; in [9], -0.598; in [10], 1.33 (inactive).

Turning to `CC(=O)NCCCC[C@@H]1NC(=O)[C@@H]2C[C@H](C(=O)NCCCC[N+](C)(C)C)[C@H](c3ccc(O)cc3)N2C1=O`, the z-score in experiment [1] was -0.431; in [2], 0.994; in [3] it was -1.29; in experiment [4] it was -0.606; in experiment [5] it was 0.274; in [6], -1.42. Moreover, the z-score in experiment [7] was -0.152 (inactive); in experiment [8] it was -0.547; in experiment [9] it was -0.0697; in experiment [10], -1.04 (inactive).

Turning to `C=CC[C@]1(C(=O)O)COC(c2ccc(OCCCO)cc2)=N1`, the z-score in experiment [1] was 0.083; in [2], -0.206; in [3] it was -0.148; in experiment [4], -0.0046; in experiment [5], -0.571; in [6] it was 0.0919. The z-score in [7] was 0.224 (inactive); in experiment [8], -0.0187; in experiment [9] it was -0.116; in experiment [10] it was -0.408 (inactive).

As to `C[C@@H]1ON(c2ccc(C(=O)OC(C)(C)C)cc2)[C@H](c2ccc(O)cc2)[C@H]1C(=O)N1C(=O)OC[C@H]1Cc1ccccc1`, the z-score was -1.68 in experiment [1]; 0.82 in [2]; -4.85 in experiment [3]; -3.31 in [4]; -4.04 in experiment [5]; -3.38 in experiment [6]. The z-score in experiment [7] was -0.493 (inactive); in [8], -0.877; in experiment [9], -2.81; in [10] it was -1.31 (inactive).

For the molecule `COc1ccccc1CN1C(=O)c2ccccc2[C@@]2(Cc3ccccc3N(CC(F)(F)F)C2=O)[C@@H]1c1ccc(CO)cc1`, the z-score in [1] is -0.912; in [2], -0.744; in experiment [3], 0.162; in experiment [4] it was 0.291; in experiment [5], -0.956; in [6] it was -0.505. Besides, the z-score was -0.363 (inactive) in experiment [7], -0.0759 in [8], -0.946 in experiment [9] and -0.682 (inactive) in [10].

`C=CC1c2cc(O)c(OC)cc2CCN1Cc1cc2c(cc1Br)OCO2` (stereo not given): the z-score was -3.63 in experiment [1]; 1.28 in experiment [2]; -4.07 in experiment [3]; -3.17 in experiment [4]; -4.57 in experiment [5]; -2.98 in experiment [6]. In addition, the z-score in [7] is -0.196 (inactive); in experiment [8] it was -0.743; in [9] it was -0.348; in experiment [10] it was -1.67 (inactive).

As for `COCCOC(=O)N1C(=O)[C@@]2(c3cc(C#CC4=CCCCC4)ccc31)[C@H](c1ccccc1OCCO)N1[C@H](c3ccccc3)[C@H](c3ccccc3)OC(=O)[C@H]1[C@@H]2C(=O)Nc1nc2ccccc2s1`, the z-score in [1] is -0.0438; in experiment [2] it was 0.764; in experiment [3], 0.416; in experiment [4], -2.34; in [5], -3.43; in experiment [6], -2.68. The z-score in experiment [7] was 0.745 (inactive); in experiment [8], -0.759; in experiment [9], -1.08; in experiment [10], -0.0954 (inactive).

On to `C=CCC(OC(C)=O)[C@@H]1[C@@H](N(Cc2ccc(-c3cccc(C(F)(F)F)c3)o2)C(=O)c2ccc(-c3ccccc3)cc2)c2cc(OCCCO)ccc2N1C(=O)c1ccc2ccccc2n1` (stereo not given in full), for which the z-score in experiment [1] is -0.157; in experiment [2], 0.585; in experiment [3] it was -0.474; in [4] it was 0.0887; in [5] it was 0.458; in experiment [6] it was 2.07. Moreover, the z-score in [7] was -0.572 (inactive); in experiment [8], 0.378; in [9] it was -0.0621; in experiment [10], 0.264 (inactive).
